Each structure is given as a SMILES string. Results filed as inconclusive are left out. Unmarked numbers belong to inactive results. The source made the active and inactive calls. Unless noted, calls follow the shape of the dose curve; as a rule, active = well fitted curve in the direction sought with a large enough effect; inconclusive = small, poorly fitted or top-dose-only effect, or another doubt; inactive = no such curve, though single readings can be large; an effect the other way counts as inactive or inconclusive.

In test [1] the target is Aldehyde dehydrogenase, mitochondrial (Homo sapiens) (UniProt P05091). Kind of test: qHTS for Inhibitors of the Aldehyde Dehydrogenase Family (ALDH2) Confirmatory screens (AID 2061303; active = well fitted inhibition curve with a large enough effect; title and protocol of this record describe different tests; also: nearly all actives have a fitted effect of over 45% in size; also: potency is read from the fitted curve at half-maximal effect).
Test [2] is described as follows: qHTS for Inhibitors of the Aldehyde Dehydrogenase Family (ALDH1A2, ALDH1A3, ALDH2, ALDH3A1) (AID 2061307). Also: nearly all actives have a fitted effect of over 50% in size.
For test [3], the target named is Aldehyde dehydrogenase, mitochondrial (Homo sapiens) (UniProt P05091). Kind of test: qHTS for Inhibitors of the Aldehyde Dehydrogenase Family (ALDH2) Primary screen (AID 2061308). Also: nearly all actives have a fitted effect of over 55% in size. Also: potency is read from the fitted curve at half-maximal effect.
Test [4] has as its target Retinaldehyde dehydrogenase 3 (Homo sapiens) (UniProt P47895). Nature of the test: qHTS for Inhibitors of the Aldehyde Dehydrogenase Family (ALDH1A3) Confirmatory screens (AID 2061311). Also: nearly all actives have a fitted effect of over 60% in size. Also: potency is read from the fitted curve at half-maximal effect.
For test [5], the target named is Retinal dehydrogenase 2 (Homo sapiens) (UniProt O94788). Kind of test: qHTS for Inhibitors of the Aldehyde Dehydrogenase Family (ALDH1A2) Confirmation screens (AID 2061314). Also: nearly all actives have a fitted effect of over 65% in size. Also: potency is read from the fitted curve at half-maximal effect.
Test [6] concerns the target Retinaldehyde dehydrogenase 3 (Homo sapiens) (UniProt P47895). Nature of the test: qHTS for Inhibitors of the Aldehyde Dehydrogenase Family (ALDH1A3) Primary screen (AID 2061315).
Test [7] has the same target. Kind of test: qHTS for Inhibitors of the Aldehyde Dehydrogenase Family (ALDH1A3) Validation screen (AID 2061312). Also: nearly all actives have a fitted effect of over 45% in size. Also: potency is read from the fitted curve at half-maximal effect.
The target of test [8] is Aldehyde dehydrogenase 1A1 (Homo sapiens) (UniProt P00352). Kind of test: qHTS for Inhibitors of the Aldehyde Dehydrogenase Family (ALDH1A1) Confirmatory screens (AID 2061316). Also: nearly all actives have a fitted effect of over 65% in size. Also: potency is read from the fitted curve at half-maximal effect.
Test [9] can be described thus: BET inhibitor-based combinations targeting novel dependencies in MECOM-rearranged (r) AML: SET-2 cell line (AID 2202231). Also: potency is read from the fitted curve at half-maximal effect; nearly all actives have a fitted effect of over 35% in size. The following applies: SET-2 AML cells viability, CellTiter-Glo luminescence, 48 h; viability: hits give low values, concentration not given here. The essentials:
(§1)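 Viability of cells (500 per well) is scored by luminescent CellTiter-Glo at 48 hr post-dosing. Eleven-point titrations are normalized to DMSO and empty controls and reduced to AUC values.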

Test [10] in a line: BET inhibitor-based combinations targeting novel dependencies in MECOM-rearranged (r) AML: OCI-AML3 cell line (AID 2202232). Also: series mostly up to about 46 µM; nearly all actives have a fitted effect of over 35% in size. The following applies: Potency: OCI-AML3 viability. The essentials: as §1
Test [11] is described as follows: BET inhibitor-based combinations targeting novel dependencies in MECOM-rearranged (r) AML: HNT-34 cell line (AID 2202234). Also: potency is read from the fitted curve at half-maximal effect; nearly all actives have a fitted effect of over 35% in size. The procedure, abridged:
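Using pin-tool transfer, drugs were added in 11 doses to cells (500/well), incubated 48 hr, and assessed with CellTiter-Glo. Z-AUC is a mean-centring transformation applied separately to each screened line.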

Test [12] in a line: BET inhibitor-based combinations targeting novel dependencies in MECOM-rearranged (r) AML: AML-194 cell line (AID 2202237; also: nearly all actives have a fitted effect of over 40% in size). The procedure, abridged: as §1

As for `Cc1ccc(OCCn2c(CCNC(=O)c3ccccc3C(F)(F)F)nc3ccccc32)cc1`, the Potency entry in test [1], in test [2], in test [3], in test [4], in [5] and in test [6] was “inactive” throughout.

On to `Cc1cc2occ(CN(C)CCN(C)Cc3cn(-c4cccc(C(F)(F)F)c4)c4ccccc34)c(=O)c2cc1C`, for which the Potency entry in test [1], in [2], in test [3], in test [4], in test [7] and in [5] was “inactive” throughout. Also, in [6], the Potency entry is “inactive”. Further, the Potency in [8] was 10.1 µM (active).

On to `CCCCC(=O)N1CCC(C(=O)Nc2ccc([S+](=O)([O-])Nc3nccs3)cc2)CC1`, for which the Potency entry in [1], in [2], in [3], in [4], in test [5] and in [6] was “inactive” throughout.

As to `Cc1cn([C@H]2C[C@H](N[S+](=O)([O-])Cc3ccc(Cl)cc3)[C@@H](CO)O2)c(=O)[nH]c1=O`, the Potency result in test [1], in test [2], in test [3], in test [4], in test [5] and in test [6] was “inactive” in each case.

For `NC1CCN(c2cnc3c(O)ccc(C(=O)O)c3c2)CC1`, the Potency entry in test [1], in [2], in [3] and in [6] was “inactive” throughout. Also, the Potency was 20.1 µM (active) in test [4] and 14.2 µM (active) in test [5].

Turning to `FC(F)(F)c1ccccc1-c1nc(NCc2ccc(-c3cccnc3)cc2)c2ccccc2n1`, the Potency result in test [1], in [2], in test [3], in test [5] and in [6] was “inactive” each time. Also, the Potency in [4] is 10.1 µM (active).

`Cc1ccc(-c2nccc(=O)n2CC(=O)NCCc2ccccc2)cc1`: the Potency entry in test [1], in test [2], in test [3], in test [4], in [5] and in test [6] was “inactive” throughout.

In the case of `Cc1cn(C[C@H](N)C(=O)O)c(=O)n(Cc2ccsc2C(=O)O)c1=O`, the Potency result in test [1], in [2], in test [3], in test [4], in [6] and in test [8] was “inactive” in each case. The Potency in test [7] was 12.6 µM (active).

In the case of `COc1ccc(C=O)cc1COc1ccc(NC(C)=O)cc1`, the Potency in test [1] was 3.16 µM (active); in test [2], 0.318 µM (active); in test [4] it was 15.8 µM (active); in [5], 3.18 µM (active). The Potency entry in [3] and in test [6] was “inactive” each time.

For `Cc1cc(C)n2ncc(C(=O)Nc3ccc4c(c3)OCO4)c2n1`, the Potency result in [1], in test [2], in test [3], in test [4], in [5] and in [6] was “inactive” in each case.

In the case of `COc1ccc(-c2nc3ccccc3s2)cc1`, the Potency entry in [1], in test [3] and in test [5] was “inactive” throughout. In addition, the Potency in [2] is 1.7 µM (active); in test [4], 1.42 µM (active).

As for `COc1nc2ccc(Br)cc2cc1[C@@H](c1ccccc1)[C@@](O)(CCN(C)C)c1cccc2ccccc12`, the Potency in test [1] was 1.27 µM (active); in [2], 0.896 µM (active); in test [3], 0.708 µM (active); in test [4] it was 8.96 µM (active); in test [7], 1.26 µM (active); in test [5] it was 1.79 µM (active). For the same compound, the Potency in test [8] is 0.142 µM (active).

As for `O=C1c2ccccc2NC(c2ccc(-c3ccc(Br)cc3)o2)N1O` (configuration not stated), the Potency in test [1] was 0.891 µM (active); in test [2], 11.3 µM (active); in [3], 1 µM (active); in [4] it was 12.7 µM (active); in test [5] it was 12.7 µM (active). In addition, the Potency entry in test [6] was “inactive”.

In the case of `Cc1ccc(CNc2ccc(N3CCNCC3=O)cc2)cc1`, the Potency entry in [1], in test [2], in [3] and in [6] was “inactive” each time. The Potency is 14.2 µM (active) in test [4] and 10.1 µM (active) in test [5].

Turning to `NC(=O)C1CCN(c2ncc(-c3ccc(Cl)cc3)s2)CC1`, the Potency result in test [1], in test [3], in test [4], in test [5] and in test [6] was “inactive” in each case. In addition, the Potency in [2] was 12.7 µM (active).

With `CCN1CCN(C(=O)N[C@@H](C(=O)N[C@@H]2C(=O)N3[C@@H]2SC(C)(C)[C@@H]3C(=O)O)c2ccccc2)C(=O)C1=O`, the Potency entry in [1], in test [2], in test [3], in [4], in test [7] and in [5] was “inactive” in each case. For the same compound, the Potency result in test [6] and in test [8] was “inactive” each time.

Turning to `Oc1cc(Nc2cccnc2)cc2cccnc12`, the Potency result in test [1], in [2], in [3] and in test [5] was “inactive” each time. In addition, the Potency in test [4] is 0.283 µM (active).

As for `Nc1ccc(S(=O)(=O)N2CCN(S(=O)(=O)c3c(F)cccc3F)CC2)cc1`, the Potency entry in [1], in test [2], in test [3], in [4], in [5] and in test [6] was “inactive” in each case.

In the case of `COc1ccc(CN2C(=O)c3ccccc3NC2c2ccc(OC)c(COc3ccc(NC(C)=O)cc3)c2)cc1` (configuration not stated), the Potency in test [1] is 17.8 µM (active); in [2], 7.94 µM (active); in test [4] it was 2.24 µM (active); in [5], 6.34 µM (active). The Potency result in [3] and in test [6] was “inactive” in each case.

As for `CC(=O)Nc1sc2c(c1-c1cc3ccccc3[nH]1)CCNC2`, the Potency result in test [1], in [2], in [3], in test [4] and in test [6] was “inactive” each time. Further, in test [5], the Potency was 28.3 µM (active).

For the compound `NCc1ccc(OCCCc2sc(-c3ccc4c(c3)/C(=N/Nc3nc5ccccc5s3)CCC4)nc2C(=O)O)cc1`, the Potency result in test [1], in [2], in [5], in [10] and in test [12] was “inactive” throughout. Further, the Potency in test [3] is 31.6 µM (active); in test [4], 14.2 µM (active); in test [7], 7.08 µM (active); in test [9] it was 0.332 µM (active); in test [11], 0.166 µM (active).

With `O=C(Nc1ccccc1)OCc1c(-c2ccccc2)no[n+]1[O-]`, the Potency result in test [1], in test [3], in test [4], in [5] and in test [6] was “inactive” in each case. Further, in test [2], the Potency was 11.3 µM (active).

For `c1cncc(CNc2ncnc3ccc(-c4ccoc4)cc23)c1`, the Potency entry in [1], in test [2], in test [3], in test [4], in test [5] and in test [6] was “inactive” each time.

As for `CCOc1ccccc1-c1nnc2n1N=C(c1ccc(OC)cc1)CS2`, the Potency result in [1], in test [3], in [4], in [5] and in test [6] was “inactive” throughout. For the same compound, the Potency in test [2] was 7.94 µM (active); in test [8], 17.9 µM (active).

`N[C@@H](CCC(=O)O)C(=O)Nc1ccc(Cl)cc1C(=O)c1ccc[nH]1`: the Potency result in test [1], in [2], in test [3], in test [4], in test [5] and in [6] was “inactive” throughout. Moreover, in test [8], the Potency result was “inactive”.

As to `N#Cc1ccc(-c2ccc(C3Nc4ccccc4C(=O)N3O)o2)cc1` (configuration not stated), the Potency in test [1] is 1.26 µM (active); in test [2], 3.18 µM (active); in test [3], 1.26 µM (active); in [4], 5.04 µM (active); in test [5], 3.18 µM (active); in test [8] it was 3.57 µM (active). In addition, the Potency result in [6] is “inactive”.

The values are drawn from PubChem BioAssay (NCATS).
